{"source": "PubChem BioAssay (NCATS)", "note": "Results filed as inconclusive are left out. Values without a mark were called inactive. Active and inactive are the calls of the source. Calls come from the whole dose curve; as a rule, active = well fitted cell-killing curve with a large enough effect; inconclusive = small, poorly fitted or top-dose-only effect; inactive = flat fitted curve, though single readings scatter."}
{"test": "qHTS of pediatric cancer cell lines to identify multiple opportunities for drug repurposing: Primary screen for Rh18 cells (AID 1347102); note: nearly all actives have a fitted effect of over 65% in size; note: potency is the fitted concentration of half-maximal effect; for activity change, negative = cytotoxic: % is set by controls: 0 for no effect and ±100 for the full control effect", "settings": "Rh18 rhabdomyosarcoma viability, CellTiter-Glo luminescence, 48 h; series mostly up to 46 µM; activity change, negative = cytotoxic: at the top concentration", "description": "Drug repurposing or repositioning has been offered as a strategy for drug development in oncology programs. This approach has special potential for childhood cancers and other rare or orphan diseases, where the expected return on new drug development has been a disincentive to pharmaceuticals.\nIn this project we exploit the poly-pharmacology of drugs to discover new indications via phenotypic screening of a panel of 19 well-characterized cell lines derived from solid tumors seen in children and adolescents. The goal is to identify approved drugs with previously unrecognized anticancer properties that has the potential to reveal new mechanisms and biological processes involved in carcinogenesis or drug resistance. We employed a titration-based paradigm (quantitative high-throughput screening or qHTS), where all compounds were tested at multiple concentrations for their effect on cell viability. Concentration-response curves (CRCs) were derived directly from the primary screen, and both potency and efficacy values were used to identify compounds with robust bioactivity profiles. We screened the NIH Chemical Genomics Center (NCGC) Pharmaceutical Collection (NPC) and Mechanism Interrogation Plate (MIPE) small molecule collections of approved and investigational compounds against these cell lines; and measured metabolically active cells after 48 hours of compound treatment as a proxy for cell viability.\nAssay Submitter: Nathalia J. Martinez, National Center for Advancing Translational Sciences, National Institutes of Health, Rockville, MD, USA; email: natalia.martinez@nih.gov\n[1] Shen, M et al. Quantitative high-throughput phenotypic screening of pediatric cancer cell lines identifies multiple opportunities for drug repurposing. Oncotarget 2017 Dec 19;9(4):4758-4772. PMID 29435139.\nThe cells were obtained from University of North Carolina (UNC), Pediatric Preclinical Testing Program (PPT), and Coriell Institute (CI).\nqHTS cell viability assay:\nCells were assayed in growth media at a density of 500-1,000 cells/well. Five microliters of cells were dispensed into 1,536-well, white, solid-bottom, TC-treated plates (Greiner Bio One) using a multidrop dispenser and incubated at 37 degrees C, 5% CO2, under a humidified atmosphere for 5 hours. Twenty-three nanoliters of compounds and controls (neutral control DMSO or positive control bortezomib at final concentration of 2.3 µM) were subsequently transferred by Kalypsys pintool. For primary screens, the MIPE collection was tested at 11-point dilutions (final concentrations range from 0.78 nM to 46 µM) and the NPC collection at 8-point dilutions (final concentrations range from 0.59 nM to 46 µM). Compounds tested in follow-up screens were assayed at 11-point dilutions. Cells were incubated for 48 hours, followed by addition of 3 µL of CellTiter-Glo (Promega). After a 15 min incubation at room temperature, samples were analyzed for luminescence intensity using a ViewLux High-throughput CCD imager equipped with clear filters.", "units": {"activity change, negative = cytotoxic": "%"}}
{"molecule": "COc1cc(Oc2ccnc3cc(OC)c(OC)cc23)ccc1NC(=O)NC(C)c1nccs1", "note": "(stereo not given)", "activity change, negative = cytotoxic": -20}
{"molecule": "NS(=O)(=O)c1cc2c(cc1Cl)NC=NS2(=O)=O", "Potency": "inactive"}
{"molecule": "COc1ccc(-c2ccc3c(N4CCOC[C@H]4C)nc(N4CCOC[C@H]4C)nc3n2)cc1CO", "Potency": "0.132 µM (active)"}
{"molecule": "Cc1ccc(-n2nc(C(C)(C)C)cc2NC(=O)Nc2ccc(OCCN3CCOCC3)c3ccccc23)cc1", "activity change, negative = cytotoxic": 19.9}
{"molecule": "Cc1ccc(N(CC2=NCCN2)c2cccc(O)c2)cc1", "Potency": "inactive"}
{"molecule": "O=C1CCCC2=C1C(c1[nH]ncc1Cl)N=C(Nc1nc3ccccc3o1)N2", "note": "(stereo not given)", "activity change, negative = cytotoxic": -4.98}
{"molecule": "CC(=O)Oc1ccccc1C(=O)O", "Potency": "inactive"}
{"molecule": "Cc1[nH]c(=O)c(C#N)cc1-c1ccncc1", "Potency": "inactive"}
{"molecule": "CCOc1ccc(Cc2cc([C@@H]3O[C@H](CO)[C@@H](O)[C@H](O)[C@@H]3O)ccc2Cl)cc1", "activity change, negative = cytotoxic": -0.397}
{"molecule": "NCCc1ccc(O)c(O)c1", "activity change, negative = cytotoxic": 10.2}
{"molecule": "CCn1c(-c2nonc2N)nc2c(C#CC(C)(C)O)ncc(OC[C@H]3CCCNC3)c21", "activity change, negative = cytotoxic": 6.81}
{"molecule": "C1COC(NC(C2CC2)C2CC2)=N1", "Potency": "inactive"}
{"molecule": "Cc1c(C)c2c(c(C)c1O)CCC(C)(COc1ccc(CC3SC(=O)NC3=O)cc1)O2", "note": "(stereo not given)", "Potency": "inactive"}
{"molecule": "O=C(Nc1ccc(F)c(C(F)(F)F)c1)Nc1nnc(-c2ccncc2)s1", "activity change, negative = cytotoxic": -0.14}
{"molecule": "O=c1[nH]cnc2[nH]ncc12", "Potency": "inactive"}
{"molecule": "CC(c1cc2ccccc2s1)N(O)C(N)=O", "note": "(stereo not given)", "Potency": "inactive"}
{"molecule": "O=C(C=Cc1ccc(/C=C/C(=O)Nc2ccc(C3=NCCN3)cc2)cc1)Nc1ccc(C2=NCCN2)cc1", "activity change, negative = cytotoxic": 17.3}
{"molecule": "O=c1ncn2nc(Sc3ccc(F)cc3F)ccc2c1-c1c(Cl)cccc1Cl", "activity change, negative = cytotoxic": -26.2}
{"molecule": "CC(C)(C)NCC(O)c1ccc(O)c(CO)c1", "note": "(stereo not given)", "Potency": "inactive"}
{"molecule": "C[C@@H]1CN(Cc2ccc(F)cc2)[C@@H](C)CN1C(=O)c1cc2c(C(=O)C(=O)N(C)C)cn(C)c2cc1Cl", "activity change, negative = cytotoxic": -18.1}
{"molecule": "COc1ccc(CCN2CCN(CCCc3ccccc3)CC2)cc1OC", "activity change, negative = cytotoxic": -14.8}
{"molecule": "COc1ccc(C2=N[C@H](c3ccc(Cl)cc3)[C@H](c3ccc(Cl)cc3)N2C(=O)N2CCNC(=O)C2)c(OC(C)C)c1", "Potency": "5.26 µM (active)"}
{"molecule": "CS(=O)(=O)Oc1ccc2c(NC(N)=O)c(C(=O)c3ccc(Cl)cc3Cl)oc2c1", "Potency": "2.35 µM (active)"}
{"molecule": "Nc1nc2c(ncn2COCCO)c(=O)[nH]1", "Potency": "inactive"}
{"molecule": "Cc1[nH]c(=O)c(C#N)cc1-c1ccc2nccn2c1", "Potency": "inactive"}
{"molecule": "CCC(C)n1ncn(-c2ccc(N3CCN(c4ccc(OC[C@H]5CO[C@](Cn6cncn6)(c6ccc(Cl)cc6Cl)O5)cc4)CC3)cc2)c1=O", "note": "(stereo not given in full)", "Potency": "inactive"}
{"molecule": "O=C(O)CCc1ccc(NCc2cccc(Oc3ccccc3)c2)cc1", "activity change, negative = cytotoxic": 2.77}
{"molecule": "CCN(CC)CCCC(C)Nc1ccnc2cc(Cl)ccc12", "note": "(stereo not given)", "Potency": "inactive"}
{"molecule": "N#Cc1ccc(C(c2ccc(C#N)cc2)n2cncn2)cc1", "activity change, negative = cytotoxic": -11.6}
{"molecule": "Cc1cc2c(C(C)C)c(O)c(O)c(C=O)c2c(O)c1-c1c(C)cc2c(C(C)C)c(O)c(O)c(C=O)c2c1O", "Potency": "23.5 µM (active)"}
{"molecule": "O=S(=O)(N=Cc1c(O)ccc2ccccc12)c1cccs1", "activity change, negative = cytotoxic": -7.69}
{"molecule": "CNCc1ccc(-c2[nH]c3cc(F)cc4c3c2CCNC4=O)cc1", "activity change, negative = cytotoxic": 9.18}
{"molecule": "COc1cc2c(cc1OC)CN(CCc1ccc(NC(=O)c3cccc4c(=O)c5cccc(OC)c5[nH]c34)cc1)CC2", "activity change, negative = cytotoxic": 35.9}
{"molecule": "Cc1csc(NC(=O)c2sc3nc4c(c(C(F)(F)F)c3c2N)CCC4)n1", "activity change, negative = cytotoxic": -12.3}
{"molecule": "Cc1c(CN2CCN(C(=O)C(C)C)CC2)sc2c(N3CCOCC3)nc(-c3cnc(N)nc3)nc12", "Potency": "0.264 µM (active)"}
{"molecule": "c1ccc(-c2nn3c(c2-c2ccnc4cc(OCCN5CCOCC5)ccc24)CCC3)nc1", "activity change, negative = cytotoxic": 36}
{"molecule": "O=c1[nH]c(-c2ccc(C(F)(F)F)cc2)nc2c1CSCC2", "activity change, negative = cytotoxic": 3.26}
{"molecule": "Cc1ccccc1C(OCCN(C)C)c1ccccc1", "note": "(stereo not given)", "activity change, negative = cytotoxic": -7.44}
{"molecule": "CN(C)c1ccc(C2Nc3ccc4ccccc4c3C3=C2C(=O)CC(C)(C)C3)cc1Br", "note": "(stereo not given)", "activity change, negative = cytotoxic": -15.8}
{"molecule": "C[C@]1(c2nc3c(C(N)=O)cccc3[nH]2)CCCN1", "activity change, negative = cytotoxic": -14.1}
